Laboratory results from the supplement of paper PMC7695840.
Where a name gives a salt, the structure may show the parent alone.

Experiments:
[1] = system: Staphylococcus aureus MW2 delta-mecA (mecA-); assay: normalized GFP fluorescence (growth of mecA- strain) (fraction of control range); higher = more growth of mecA- strain; details: compound concentration: 150 uM; cefoxitin: subinhibitory; fluorescent label: GFP
Procedure, shortened: (§1)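 Two pre-induced S. aureus MW2 strains, one with the gene labeled by DsRed and one lacking it labeled by GFP, were mixed 1:1 in LB with a subinhibitory antibiotic dose set daily. The mix went at 5 µL/well onto 150 μM compound (1.5% DMSO) in 1536-well plates, single replicate, and grew unshaken 20 h at 37 °C, 90% humidity. DsRed (540/590) and GFP (485/520) values were scaled per plate between single-strain control medians, and plates with high untreated ratios or rows with DsRed/GFP >10 were left out.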

[2] = system: Staphylococcus aureus MW2 (mecA+); assay: normalized DsRed fluorescence (growth of mecA+ strain) (fraction of control range); higher = more growth of mecA+ strain; details: compound concentration: 150 uM; cefoxitin: subinhibitory; fluorescent label: DsRed
Procedure, shortened: as §1

| SMILES | normalized GFP fluorescence [1] | normalized DsRed fluorescence [2] |
| --- | --- | --- |
| CN1C[C@H](C(=O)N[C@]2(C)O[C@@]3(O)[C@@H]4CCCN4C(=O)[C@H](Cc4ccccc4)N3C2=O)C=C2c3cccc4[nH]cc(c34)C[C@H]21 | 0.435 | 1.11 |
| C[N+]1(C)CCCC(OC(=O)C(O)(c2ccccc2)c2ccccc2)C1 (centres undefined) | 0.765 | 0.852 |
| NC(=O)CN1CCCC1=O | 0.168 | 0.628 |
| C#C[C@]1(O)CC[C@H]2[C@@H]3CCC4=CC(=O)CC[C@]4(C)[C@H]3CC[C@@]21C | 0.473 | 0.916 |
| CC(Cc1ccc(O)cc1)NCC(O)c1cc(O)cc(O)c1 (centres undefined) | 0.322 | 0.737 |
| CN(C)C(=O)Oc1cccc([N+](C)(C)C)c1 | 0.41 | 1.1 |
| C#CCN(C)[C@H](C)Cc1ccccc1 | 0.853 | 0.547 |
| CC(C)N(CCC(C(N)=O)(c1ccccc1)c1ccccn1)C(C)C (centres undefined) | 0.541 | 0.697 |
| CN1C(=O)CCS(=O)(=O)C1c1ccc(Cl)cc1 (centres undefined) | 0.212 | 0.676 |
| NCC(CC(=O)O)c1ccc(Cl)cc1 (centres undefined) | 0.683 | 0.941 |
| CNCC(=O)c1ccc(O)c(O)c1 [Adrenalone HCl] | 0.708 | 0.797 |
| CC[C@H](C)[C@H]1O[C@]2(C=C[C@@H]1C)C[C@@H]1C[C@@H](C/C=C(\C)[C@@H](O[C@H]3C[C@H](OC)[C@@H](O[C@H]4C[C@H](OC)[C@@H](O)[C@H](C)O4)[C@H](C)O3)[C@@H](C)/C=C/C=C3\CO[C@@H]4[C@H](O)C(C)=C[C@@H](C(=O)O1)[C@]34O)O2.CO[C@H]1C[C@H](O[C@H]2[C@H](C)O[C@@H](O[C@@H]3/C(C)=C/C[C@@H]4C[C@@H](C[C@]5(C=C[C@H](C)[C@@H](C(C)C)O5)O4)OC(=O)[C@@H]4C=C(C)[C@@H](O)[C@H]5OC/C(=C\C=C\[C@@H]3C)[C@]54O)C[C@@H]2OC)O[C@@H](C)[C@@H]1O | 0.294 | 0.502 |
| CC[C@@H](c1cccc(O)c1)[C@@H](C)CN(C)C | 0.313 | 0.724 |
| CN(C)C(=O)Oc1ccc[n+](C)c1 | 0.22 | 0.58 |
| CN1C[C@H](C(=O)N[C@]2(C)O[C@@]3(O)[C@@H]4CCCN4C(=O)[C@H](Cc4ccccc4)N3C2=O)C[C@@H]2c3cccc4[nH]cc(c34)C[C@H]21 | 0.246 | 0.753 |
| CCN(C)C(=O)Oc1cccc([C@H](C)N(C)C)c1 | 0.23 | 0.742 |
| C[N+]12CCC(CC1)C(OC(=O)C(O)(c1ccccc1)c1ccccc1)C2 (centres undefined) | 0.468 | 0.579 |
| CCC1(c2ccc(N)cc2)CCC(=O)NC1=O (centres undefined) | 0.425 | 0.946 |
| CCC(=O)O[C@H]1CC[C@H]2[C@@H]3CCC4=CC(=O)CC[C@]4(C)[C@H]3CC[C@]12C | 0.154 | 0.364 |
| CCCC(C)(COC(N)=O)COC(=O)NC(C)C (centres undefined) | 0.54 | 1.05 |
| CN1[C@@H]2C[C@@H](OC(=O)[C@H](CO)c3ccccc3)C[C@H]1[C@@H]1O[C@@H]12 | 0.83 | 0.7 |
| CC(C)c1cccc(C(C)C)c1O | 0.257 | 0.882 |
| COc1ccc2c(c1)[C@]13CCCC[C@@H]1[C@H](C2)N(C)CC3 | 0.241 | 1.04 |
| CC(=O)O[C@H]1C[C@@H]2CC[C@@H]3[C@H](CC[C@@]4(C)[C@H]3C[C@H]([N+]3(C)CCCCC3)[C@@H]4OC(C)=O)[C@@]2(C)C[C@@H]1[N+]1(C)CCCCC1 [Pancuronium (Pavulon)] | 0.324 | 0.578 |

| SMILES | normalized GFP fluorescence [1] | normalized DsRed fluorescence [2] |
| --- | --- | --- |
| Nc1ccncc1 | 0.334 | 0.715 |
| CC(=O)OC1CN2CCC1CC2 (centres undefined) | 0.565 | 0.665 |
| CC[C@@H](C(N)=O)N1CCCC1=O | 0.416 | 1.14 |
| O=P1(NCCCl)OCCCN1CCCl (centres undefined) | 0.399 | 0.711 |
| NCCCNCCSP(=O)(O)O | 0.429 | 0.76 |
| CC1(C)C(C=C(Cl)Cl)C1C(=O)OCc1cccc(Oc2ccccc2)c1 (centres undefined) | 0.134 | 0.704 |
| NC(=O)C[S+]([O-])C(c1ccccc1)c1ccccc1 (centres undefined) | 0.716 | 0.558 |
| CC(C)[N+](C)(CCC(C(N)=O)(c1ccccc1)c1ccccc1)C(C)C | 0.202 | 0.447 |
| C[C@@H]1CC[C@H]2[C@@H](C)C(=O)O[C@@H]3O[C@@]4(C)CC[C@@H]1[C@]32OO4 [Artemisinin] | 0.505 | 0.66 |
| Oc1ccc2c3c1O[C@H]1[C@@H](O)CC[C@@]4(O)[C@@H](C2)N(CC2CCC2)CC[C@]314 | 0.717 | 0.715 |
| CN1C(=O)C(O)N=C(c2ccccc2)c2cc(Cl)ccc21 (centres undefined) | 0.205 | 0.691 |
| CNCC(O)c1ccc(O)cc1 (centres undefined) [Synephrine (Oxedrine)] | 0.516 | 0.777 |
| O=c1[nH]c2ccccc2n1CCCN1CCC(n2c(=O)[nH]c3cc(Cl)ccc32)CC1 [Domperidone (Motilium)] | 0.0985 | 0.927 |
| N[C@@H](Cc1ccc(N(CCCl)CCCl)cc1)C(=O)O | 0.309 | 0.612 |
| Cc1ccc(-c2nc3ccc(C)cn3c2CC(=O)N(C)C)cc1 | 0.38 | 0.527 |
| CC(NC(C)(C)C)C(=O)c1cccc(Cl)c1 (centres undefined) | 0.332 | 0.882 |
| COc1ccc(OC)c(C(O)C(C)N)c1 (centres undefined) | 0.864 | 0.526 |
| CCCN1C[C@H](CSC)C[C@@H]2c3cccc4[nH]cc(c34)C[C@H]21 [Pergolide mesylate] | 0.105 | 1.03 |
| N.N.[Cl][Pt][Cl] | 0.807 | 0.697 |
| O=C1CN=C(c2ccccc2Cl)c2cc([N+](=O)[O-])ccc2N1 | 0.145 | 1.02 |
| CCOC(=O)c1cncn1C(C)c1ccccc1 (centres undefined) | 0.248 | 0.732 |
| CC(C)CC(N(C)C)C1(c2ccc(Cl)cc2)CCC1 (centres undefined) | 0.0915 | – |
| C=C/C=C\CC1=C(C)[C@@H](OC(=O)[C@@H]2[C@@H](/C=C(\C)C(=O)OC)C2(C)C)CC1=O.C=C/C=C\CC1=C(C)[C@@H](OC(=O)[C@@H]2[C@@H](C=C(C)C)C2(C)C)CC1=O | 0.39 | 0.442 |
| CCC1(c2cccc(O)c2)CCCCN(C)C1 (centres undefined) [Meptazinol HCl] | 0.168 | 0.815 |

| SMILES | normalized GFP fluorescence [1] | normalized DsRed fluorescence [2] |
| --- | --- | --- |
| C[C@@H]1[C@H](O)[C@@H](C)/C=C/C=C/CC/C=C/C=C/C=C/C=C/[C@H](O[C@H]2O[C@@H](C)[C@H](O)[C@@H](N)[C@H]2O)C[C@@H]2O[C@](O)(C[C@@H](O)[C@H](O)CC[C@@H](O)C[C@@H](O)C[C@@H](O)CC(=O)O[C@H]1C)C[C@H](O)[C@H]2C(=O)O [Nystatin (Fungicidin)] | 0.00493 | 0.585 |
| O=P1(N(CCCl)CCCl)NCCCO1 (centres undefined) | 0.58 | 0.629 |
| C#C[C@]1(O)C=C[C@H]2[C@@H]3CCC4=CC(=O)CC[C@@H]4[C@H]3CC[C@@]21CC [Gestodene] | 0.342 | 0.279 |
| CCCC(C)C1(CC)C(=O)NC(=S)NC1=O (centres undefined) | 0.288 | 0.518 |
| CNC(C)(C)Cc1ccccc1 | 0.75 | 0.831 |
| Cc1c(N)nc(C(CC(N)=O)NCC(N)C(N)=O)nc1C(=O)NC(C(=O)NC(C)C(O)C(C)C(=O)NC(C(=O)NCCc1nc(-c2nc(C(=O)NCCC[S+](C)C)cs2)cs1)C(C)O)C(O[C@@H]1O[C@@H](CO)[C@@H](O)[C@H](O)[C@@H]1O[C@H]1O[C@H](CO)[C@@H](O)[C@H](OC(N)=O)[C@@H]1O)c1cnc[nH]1 (some centres undefined) | 0.114 | 0.862 |
| CO[C@]12C[C@@H](COC(=O)c3cncc(Br)c3)CN(C)[C@@H]1Cc1cn(C)c3cccc2c13 | 0.411 | 0.751 |
| CC(C)N(CCNC(=O)CN1CCCC1=O)C(C)C [Pramiracetam] | 0.568 | 0.402 |
| COc1cc2c(c(OC)c1OC)-c1ccc(OC)c(=O)cc1[C@@H](NC(C)=O)CC2 | 0.0184 | 0.897 |
| CCC(COC(=O)c1cc(OC)c(OC)c(OC)c1)(c1ccccc1)N(C)C (centres undefined) [Trimebutine] | 0.293 | 0.646 |
| Cc1cccc([C@H](C)c2c[nH]cn2)c1C [Dexmedetomidine] | 0.289 | 0.702 |
| C[C@]12CC[C@@H]3c4ccc(OC(=O)N(CCCl)CCCl)cc4CC[C@H]3[C@@H]1CC[C@@H]2O | 0.117 | 0.515 |
| O=[N+]([O-])O[C@@H]1CO[C@H]2[C@@H]1OC[C@@H]2O | 0.742 | 1.13 |
| C[C@]12CC[C@H]3[C@@H](CCC4=CC(=O)CC[C@@]43C)[C@@H]1CC[C@@H]2O | 0.501 | 0.506 |
| NC(=O)C[S@@+]([O-])C(c1ccccc1)c1ccccc1 | 0.234 | 1.11 |
| CC[C@H]1CN2CCc3cc(OC)c(OC)cc3[C@@H]2C[C@@H]1C[C@H]1NCCc2cc(OC)c(OC)cc21 | 0.439 | 0.948 |
| CC(C)C[C@H](CN)CC(=O)O | 0.412 | 0.571 |
| CC(O)CN1CCN(CC(=O)[O-])CCN(CC(=O)[O-])CCN(CC(=O)[O-])CC1.[Gd+3] (centres undefined) | 0.58 | 0.515 |
| COc1ccc(C(CN(C)C)C2(O)CCCCC2)cc1 (centres undefined) | 0.6 | 0.623 |
| c1ccc2c(c1)Nc1ccccc1S2 | 0.132 | 0.671 |
| O=[N+]([O-])O[C@H]1CO[C@H]2[C@@H]1OC[C@H]2O[N+](=O)[O-] | 0.915 | 0.65 |
| NCC1(CC(=O)O)CCCCC1 | 0.647 | 0.674 |
